Reference: PubChem BioAssay AID2061305 (National Center for Advancing Translational Sciences (NCATS), 2025)
Records with an inconclusive call do not appear. Active and inactive are the calls of the source. Calls follow the shape of the dose curve; as a rule, active = well fitted inhibition curve with a large enough effect; inconclusive = small, poorly fitted or top-dose-only effect; inactive = flat fitted curve, though single readings scatter. Where a SMILES comes first, the peptide text is derived from it. [ ]: non-standard residue; d: D form. The star is where a group is joined. Dolaproine = CO[C@@H]([C@@H]1CCCN1)[C@@H](C)C(=O)O; Dil = CC[C@H](C)[C@H](NC)[C@@H](CC(=O)O)OC; NMe2Val = CC(C)[C@@H](C(=O)*)N(C)C; X1 = C[C@@H](N*)[C@@H](O)c1ccccc1; NMeV = CN[C@H](C(=O)O)C(C)C

Test: Identification of antibody-drug conjugate (ADC) payloads which are substrates of ATP-binding cassette drug efflux transporters: ABCB1-HeLa-KB-3-1 cell line
Conditions: KB-3-1 (HeLa derivative) viability, CellTiter-Glo, 48 h
Text: Antibody-drug conjugates (ADCs) feature an antibody recognizing a specific protein joined to a potent toxic payload. Numerous antibody-drug conjugates have received FDA approval; however, clinical resistance arises. Resistance mechanisms include decreased expression or mutation of the antibody target, impaired payload release, or increased expression of ATP-binding cassette (ABC) efflux transporters associated with multidrug resistance. We therefore sought to characterize the interaction of ABC multidrug transporters with ADC payloads. We performed a high-throughput screen with 27 common ADC payloads using cells lines expressing ABC transporters P-glycoprotein (P-gp, encoded by ABCB1) or ABCG2 (encoded by ABCG2). Confirmatory assays were also performed using cells transfected to express P-gp, ABCG2, or MRP1 (encoded by ABCC1). Several commonly used ADC payloads were substrates of P-gp, including calicheamicin gamma1, monomethyl auristatin E, DM1, and DM4. All the pyrrolobenzodiazepines tested - SJG136, SGD-1882, SG2057, and SG3199 - were substrates of P-gp, ABCG2, and MRP1. […] These findings highlight the risk of transporter-mediated resistance with certain ADC payloads and underscore the importance of selecting payloads that evade ABC transporter recognition in future ADC development.
HEK-293 cells were transfected with empty vector (pcDNA) or vector containing the human ABCB1 (MDR-19), ABCG2 (R-5), or ABCC1 gene (MRP1) and were maintained in EMEM with 2 mg/mL G418 added to maintain transporter expression. The HeLa derivative KB-3-1 and the P-gp overexpressing KB-8-5-11 subline were maintained in DMEM; KB-8-5-11 additionally received 100 ng/mL colchicine. H460 parental cells were obtained from the Division of Cancer Treatment and Diagnosis Tumor Repository, National Cancer Institute at Frederick, MD and were cultured in RPMI. The ABCG2 expressing subline H460 MX20 was generated by selecting H460 cells in 20 nM mitoxantrone. Media in all cases was supplemented with 10% FBS and 1% penicillin-streptomycin. We explored 27 common ADC payloads, in two orthogonal, paired cell line sets-a drug selected and transfected set for each transporter--to identify substrates of the ABC transporters P-gp and ABCG2. Compounds were sourced from Levena Biopharma (San Diego, CA), Selleck Chem (Houston, TX), ChemieTek (Indianapolis, IN), or Microsource Discovery Systems (Gaylordsville, CT). Screening was performed as previously described. Briefly, cells were plated at a density of 500 cells/well in 1536 well plates with compounds added using a 1536-head pin tool (Kalypsys, San Diego CA). Cells were incubated with cytotoxic drugs and processed with CellTiter Glo reagent (Promega, Madison, WI) to determine viability after 48 hours. P-gp substrates were identified by comparing compound activity between paired sets of low-expressing (sensitive) and over-expressing (resistant) cell lines.

| Compound | Potency |
| --- | --- |
| CC[C@H](C)[C@@H]([C@@H](CC(=O)N1CCC[C@H]1[C@H](OC)[C@@H](C)C(=O)N[C@H](C)[C@@H](O)c1ccccc1)OC)N(C)C(=O)[C@@H](NC(=O)[C@@H](NC)C(C)C)C(C)C (H-[NMeV]V[Dil][Dolaproine]-X1) | 0.3 nM (active) |
| COc1cc2cc(c1Cl)N(C)C(=O)C[C@H](OC(=O)[C@H](C)N(C)C(=O)CCC(C)(C)S)[C@]1(C)OC1[C@H](C)C1C[C@@](O)(NC(=O)O1)[C@H](OC)/C=C/C=C(\C)C2 (stereo not given in full) | 0.5 nM (active) |
| CC[C@H](C)[C@@H]([C@@H](CC(=O)N1CCC[C@H]1[C@H](OC)[C@@H](C)C(=O)N[C@H](C)[C@@H](O)c1ccccc1)OC)N(C)C(=O)[C@@H](NC(=O)[C@H](C(C)C)N(C)C)C(C)C | 0.2 nM (active) |
| CC[C@H](C)[C@@H]1NC(=O)CNC(=O)[C@H]2Cc3c([nH]c4cc(O)ccc34)S(=O)C[C@H](NC(=O)CNC1=O)C(=O)N[C@@H](CC(N)=O)C(=O)N1C[C@H](O)C[C@H]1C(=O)N[C@@H]([C@@H](C)[C@@H](O)CO)C(=O)N2 (stereo not given in full) | 5290 nM (active) |
| COc1cc2cc(C(=O)N3C[C@@H](CCl)c4c3cc(O)c3ccccc43)[nH]c2c(OC)c1OC | 1.3 nM (active) |
| CC[C@H](C)[C@H](NC(=O)[C@H]1CCCCN1C)C(=O)N(C)[C@H](C[C@@H](OC(C)=O)c1nc(C(=O)N[C@@H](Cc2ccccc2)C[C@H](C)C(=O)O)cs1)C(C)C | 0.3 nM (active) |
| CC[C@H](C)[C@@H]([C@@H](CC(=O)N1CCC[C@H]1[C@H](OC)[C@@H](C)C(=O)N[C@@H](Cc1ccccc1)C(=O)O)OC)N(C)C(=O)[C@@H](NC(=O)[C@H](C(C)C)N(C)C)C(C)C (NMe2Val-V[Dil][Dolaproine]F-OH) | 33.4 nM (active) |
| CC[C@@]1(O)C(=O)OCc2c1cc1n(c2=O)Cc2cc3ccccc3nc2-1 | 334 nM (active) |
| COc1cccc2c1C(=O)c1c(O)c3c(c(O)c1C2=O)C[C@@](O)(C(=O)CO)CC3OC1CC(N2CCOC(OC)C2)C(O)C(C)O1 (stereo not given in full) | 11.8 nM (active) |
| CC[C@H](C)[C@H](NC(=O)[C@H]1CCCCN1C)C(=O)N(C)[C@H](C[C@@H](OC(C)=O)c1nc(C(=O)O)cs1)C(C)C | 472 nM (active) |
